# About 79,000 compounds went through this panel and 15% of them were active in at least one assay; those are over-represented in the sample as a whole. Values without a mark were called inactive. Calls of active or inactive are those of the source. Cut-off read from the data, not from the text of the source: active = growth inhibition above about 70%; inactive = the rest.
# Assays:
# [1] = NCI Yeast Anticancer Drug Screen. Data for the rad50 strain (AID 155);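 note: 0% = growth of vehicle-only cultures of the same strain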; settings: S. cerevisiae rad50 strain growth inhibition, active compounds read high
# Summary of the method: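 Inhibition values express reduced yeast growth in compound-treated cultures relative to vehicle-treated controls.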
# [2] = NCI Yeast Anticancer Drug Screen. Data for the mec2-1 strain (AID 157); settings: S. cerevisiae mec2-1 strain, active compounds read high
# Summary of the method: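 Readout is yeast growth inhibition, normalised to vehicle-treated controls, in the mec2-1 strain exposed to compound.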
# [3] = NCI Yeast Anticancer Drug Screen. Data for the sgs1 mgt1 strain (AID 161);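 note: 0% = growth of cultures given vehicle only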; settings: S. cerevisiae sgs1 mgt1 strain, active compounds read high
# Summary of the method: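 This yeast growth screen uses a strain with defined DNA-repair lesions; compound-treated growth is compared with vehicle-treated growth.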
# [4] = NCI Yeast Anticancer Drug Screen. Data for the cln2 rad14 strain (AID 165);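 note: 0% = growth equal to vehicle treated cultures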; settings: S. cerevisiae cln2 rad14 strain, active compounds read high
# Summary of the method: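 Relative to vehicle controls, growth inhibition of compound-treated cln2 rad14 yeast was recorded.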
# [5] = NCI Yeast Anticancer Drug Screen. Data for the bub3 strain (AID 167); settings: S. cerevisiae bub3 mutant strain, active compounds read high
# Summary of the method: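 Steps: expose the mutant yeast strain to compound; grow alongside vehicle-treated cultures; measure growth; express inhibition against the vehicle cultures.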
# [6] = NCI Yeast Anticancer Drug Screen. Data for the mlh1 rad18 strain (AID 175); settings: S. cerevisiae mlh1 rad18 strain growth inhibition, active compounds read high
# Summary of the method: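 Test agents were incubated with a yeast strain of defined genotype (DNA damage repair defect). Inhibition of growth was derived by comparison with vehicle-exposed cultures.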
# [7] = at 5.0 µM (retest, dose inferred, filed as 0.5)
# [8] = at 50.0 µM (retest, dose inferred, filed as 5.0)
Structure (SMILES),"growth inhibition [1, 7]","growth inhibition [1, 8]",growth inhibition ([1]; at 50.0 µM),"growth inhibition [2, 7]","growth inhibition [2, 8]",growth inhibition ([2]; at 50.0 µM),"growth inhibition [3, 7]","growth inhibition [3, 8]",growth inhibition ([3]; at 50.0 µM),"growth inhibition [4, 7]","growth inhibition [4, 8]",growth inhibition ([4]; at 50.0 µM),"growth inhibition [5, 7]","growth inhibition [5, 8]",growth inhibition ([5]; at 50.0 µM),"growth inhibition [6, 7]","growth inhibition [6, 8]",growth inhibition ([6]; at 50.0 µM)
O=C1C(Sc2ccc3ccccc3c2)=C(Sc2ccc3ccccc3c2)C(=O)c2ccccc21,34%,90% (active),94.2% (active),21%,94% (active),99% (active),36%,93% (active),98.9% (active),7%,89% (active),98.3% (active),71% (active),90% (active),98.9% (active),16%,89% (active),96.8% (active)
CN1N=C2c3ccccc3CC[C@H]2C1c1cccc(O)c1 (stereo not given in full),-36%,65%,52.7%,5%,34%,23.4%,-16%,88% (active),69.2%,24%,83% (active),43.8%,21%,78% (active),67.2%,-16%,82% (active),35.9%
CN1c2ccccc2S(=O)(=O)n2c(CCc3ccccc3)nnc21,1%,10%,14.3%,5%,13%,-3%,10%,10%,-6.9%,17%,14%,9.85%,9%,15%,-10.7%,10%,17%,32.5%
NC(N)=NS(=O)(=O)c1ccc(N=Cc2c3ccccc3nc3cc(Cl)ccc23)cc1,5%,-4%,95.1% (active),11%,-2%,93% (active),4%,-5%,96.2% (active),-5%,-3%,91.5% (active),10%,0%,26.5%,6%,-2%,97% (active)
Cc1noc(NS(=O)(=O)c2ccc(N=Nc3cc(N=Nc4ccc(S(=O)(=O)Nc5onc(C)c5C)cc4)c4c(NC(=O)C(Cl)Cl)cccc4c3O)cc2)c1C (tested in a mixture with another compound),96% (active),61%,73% (active),97% (active),57%,74.5% (active),95% (active),63%,75% (active),96% (active),65%,63.4%,95% (active),56%,49.1%,88% (active),43%,59.2%
CN(C)c1nc(N(C)C)nc([N+](C)(C)C)n1,1%,-1%,98.5% (active),-3%,1%,98% (active),-1%,-4%,99.1% (active),-3%,-1%,96.5% (active),0%,-5%,98% (active),-5%,-7%,98.7% (active)
CC1SC2=NC3=C(c4ccccc4C3=O)C(c3ccc(Cl)cc3)N2C1=O (stereo not given),-3%,75% (active),58.7%,-28%,81% (active),33.8%,-6%,69%,73.2% (active),14%,84% (active),56.3%,-3%,88% (active),51.8%,-17%,91% (active),53.4%
COC(=O)C(CCC(=O)Cc1ccccc1)N1C(=O)c2ccccc2C1=O (stereo not given),6%,67%,70%,1%,91% (active),56.9%,16%,87% (active),81.6% (active),10%,43%,1.4%,8%,86% (active),76% (active),16%,89% (active),88% (active)
CCOc1ccc2nc(Cl)sc2c1,-17%,67%,82.5% (active),-7%,91% (active),89.8% (active),6%,79% (active),69.5%,31%,39%,94% (active),1%,97% (active),96.3% (active),-12%,89% (active),79% (active)
O=S(=O)(SCc1ccccc1)C(c1ccccc1)c1ccccc1,10%,6%,89.7% (active),13%,6%,98.6% (active),13%,31%,98% (active),5%,-17%,95.5% (active),13%,39%,99.1% (active),20%,18%,98% (active)

# Source: PubChem BioAssay (NCI)
